According to PubChem BioAssay (NCATS):
Results filed as inconclusive are left out. Active and inactive are the calls of the source. Unless noted, calls come from the whole dose curve; as a rule, active = well fitted curve in either direction with a large enough effect (not every such curve was filed as active); inconclusive = small, poorly fitted or top-dose-only effect, or another doubt; inactive = flat fitted curve, though single readings scatter.

Tested on: not listed separately
Experiment: Stat Signaling Pathway (AID 446);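 note: ME-180 cervical cancer cells given 40 pM IL-6 alongside compound; SIE-controlled beta-lactamase reporter measured as 460/530 nm FRET emission ratio; % is set by controls: 0 for no effect and ±100 for the full control effect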
Conditions: ME-180 SIE beta-lactamase reporter, IL-6 stimulated, 5 h; at 17.2 µM (top of the series) unless noted
Method in brief: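 ME-180 SIE-bla cells; overnight plating; cpd + IL-6 40 pM, 5 h, 37 C; LiveBLAzer 2.5 h RT; 460/530 nm emission ratio. Normalized to 300 pM IL-6 and 125 nM JAK inhibitor controls.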

activity, negative = inhibition, inactive:
CN(C)c1nc(OCCOC(=O)Nc2ccc(Cl)cc2Cl)nc(N(C)C)n1 -7.35%
CCOC(=O)c1n[nH]c2ccccc12 -6.98%
COn1c(SC2CCCCC2)nc2ccccc2c1=O -9.6%
CC1(C)NC(=O)N(CC(O)COc2ccccc2C(=O)Nc2ccccc2)C1=O (stereo not given) 3.3%
O=C(NCCC1=CCCCC1)c1ccc(=O)oc1 7.23%
CC1CC(C(F)(F)F)n2ncnc2N1 (stereo not given) 12.9%
Cn1c(=O)c2c(nc(NCc3ccco3)n2CCc2ccccc2)n(C)c1=O -5.04%
COCCNc1oc(-c2ccc(Cl)cc2)nc1C#N -5.03%
OCCOCCNc1ncnc2c1cnn2-c1ccc(Cl)cc1 4.43%
CSc1nc(N)nc(SCC(=O)CC(=O)OC(C)C)c1C#N -1.28%
CCOC(=O)COn1c(=O)c(-c2ccc(OC)c(OC)c2)[n+]([O-])c2ccccc21 4.19%
C=CCn1cnc2c(c1=O)c1nc3ccccc3nc1n2-c1ccc(C)cc1 -8.6%
CC(C)c1nc2n[nH]c(N)c2c2c1CCC2 -1.39%
COC(=O)C1=C(C)OC(N)=C(C#N)C1c1ccc(OC)c(OC)c1OC (stereo not given) 8.15%
Cc1cccc(N(CC(O)CN(C)C)S(=O)(=O)c2ccccc2)c1 (stereo not given) 3.62%
Nc1ccc2oc3ncccc3c(=O)c2c1 -3.84%
COc1ccc(CN2CCC(=O)NC2=O)cc1 9.56%
O=C(CCC1CCCC1)N1CCC(N2CCN(c3ccccc3)CC2)CC1 9.85%
O=S(=O)(/C=C/c1ccccc1)Nc1ccc2c(c1)OCO2 -22.1%
CC(C)c1[nH]c(=O)c(C#N)c2c1CSC(C)(C)C2 4.25%
O=C1OC(N2CCN(C/C=C/c3ccccc3)CC2)c2ccccc21 (stereo not given) 0.214%
Cn1c(=O)c2c(nc(Br)n2CCSc2ncccn2)n(C)c1=O -0.734%
Cc1[nH]c2ccc3c(ncn3CCC#N)c2c1C -5.09%
C=CCN(C(=O)CCC(=O)O)C1CC(=O)N(c2ccc(OC)cc2)C1=O (stereo not given) 5.71%
CC(=N\O)/C(CN(C)C)=N/O 12%
O=CN1CCN(C(=O)CN2C(=O)c3ccccc3C2=O)CC1 6.47%
CCn1nc(NC(=O)c2cccnc2)c2cc3ccccc3nc21 -4.62%
Cc1nnc(SCC(=O)N2CCOCC2)c2ccccc12 2.48%
CCCC(=O)Nc1sc2c(c1C#N)CCCC2 8.33%
COc1ccc(-c2nn3c(-c4ccccn4)nnc3s2)cc1OC -2.76%
CC(=O)/C(C#N)=C1\NC(=O)C(Cc2ccccc2)S1 (stereo not given) 3.16%
CCOC(=O)N1CCN(C(=O)c2cn(CC)c3cc(N4CCN(C)CC4)c(F)cc3c2=O)CC1 0.507%
Cn1ncc2c(Nc3ccccc3Br)ncnc21 -3.41%
Cc1nnc2n(Cc3ccccc3)c(=O)c3c4c(sc3n12)COC(C(C)C)C4 (stereo not given) 5.19%
CCOC(=O)c1[nH]c2ccccc2c1NC(=O)CCN1CCN(C(=O)OCC)CC1 -0.665%
CCOc1ccc(-c2nc(C#N)c(N3CCN(CC)CC3)o2)cc1 19.7%
O=C1CC(NCc2ccncc2)C(=O)N1c1ccc(Cl)cc1 (stereo not given) -1.32%
COc1ccc2nc(SCC(=O)O)nc(C)c2c1 3.73%
Clc1cccc(-c2nn3c(COc4ccccc4)nnc3s2)c1 17.5%
Cc1occc(=O)c1OC(=O)Nc1ccccc1 7.55%

Target: Glucocorticoid receptor (Homo sapiens) (UniProt P04150)
Sequence (P04150 whole entry, looked up): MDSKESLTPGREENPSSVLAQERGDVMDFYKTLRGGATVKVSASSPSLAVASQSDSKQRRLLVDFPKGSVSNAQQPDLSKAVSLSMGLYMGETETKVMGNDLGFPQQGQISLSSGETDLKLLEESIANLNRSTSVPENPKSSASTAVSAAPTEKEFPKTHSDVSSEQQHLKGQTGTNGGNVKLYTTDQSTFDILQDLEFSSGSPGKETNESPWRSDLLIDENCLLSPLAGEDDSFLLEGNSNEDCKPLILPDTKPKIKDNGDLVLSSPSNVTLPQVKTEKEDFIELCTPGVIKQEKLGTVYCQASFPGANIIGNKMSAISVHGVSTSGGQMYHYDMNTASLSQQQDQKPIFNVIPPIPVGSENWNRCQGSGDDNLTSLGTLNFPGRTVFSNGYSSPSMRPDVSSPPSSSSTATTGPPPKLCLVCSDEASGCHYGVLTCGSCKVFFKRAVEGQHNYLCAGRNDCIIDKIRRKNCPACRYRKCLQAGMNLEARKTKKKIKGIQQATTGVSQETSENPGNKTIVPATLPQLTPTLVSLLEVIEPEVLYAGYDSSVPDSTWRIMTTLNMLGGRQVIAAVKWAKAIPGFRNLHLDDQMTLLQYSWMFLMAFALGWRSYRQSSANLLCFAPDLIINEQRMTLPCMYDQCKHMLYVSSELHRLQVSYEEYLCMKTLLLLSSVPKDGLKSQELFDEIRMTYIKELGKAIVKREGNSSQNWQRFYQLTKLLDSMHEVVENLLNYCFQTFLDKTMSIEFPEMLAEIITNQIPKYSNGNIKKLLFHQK
Experiment: GR-GFP Redistribution (AID 450;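 active = compounds whose dose series gives a full or clear partial fitted curve of increased nuclear translocation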; note: potency is the fitted concentration of half-maximal effect)
Conditions: U2OS GR-GFP nuclear translocation, laser cytometry, 2 h; series mostly up to 20.6 µM

Potency, inactive:
CN(C)c1nc(OCCOC(=O)Nc2ccc(Cl)cc2Cl)nc(N(C)C)n1 > 20.6 µM
CCOC(=O)c1n[nH]c2ccccc12 > 20.6 µM
COn1c(SC2CCCCC2)nc2ccccc2c1=O > 20.6 µM
CC1(C)NC(=O)N(CC(O)COc2ccccc2C(=O)Nc2ccccc2)C1=O (stereo not given) > 20.6 µM
O=C(NCCC1=CCCCC1)c1ccc(=O)oc1 > 20.6 µM
CC1CC(C(F)(F)F)n2ncnc2N1 (stereo not given) > 20.6 µM
Cn1c(=O)c2c(nc(NCc3ccco3)n2CCc2ccccc2)n(C)c1=O > 20.6 µM
COCCNc1oc(-c2ccc(Cl)cc2)nc1C#N > 20.6 µM
OCCOCCNc1ncnc2c1cnn2-c1ccc(Cl)cc1 > 20.6 µM
CSc1nc(N)nc(SCC(=O)CC(=O)OC(C)C)c1C#N > 20.6 µM
CCOC(=O)COn1c(=O)c(-c2ccc(OC)c(OC)c2)[n+]([O-])c2ccccc21 > 20.6 µM
C=CCn1cnc2c(c1=O)c1nc3ccccc3nc1n2-c1ccc(C)cc1 > 20.6 µM
CC(C)c1nc2n[nH]c(N)c2c2c1CCC2 > 20.6 µM
COC(=O)C1=C(C)OC(N)=C(C#N)C1c1ccc(OC)c(OC)c1OC (stereo not given) > 20.6 µM
Cc1cccc(N(CC(O)CN(C)C)S(=O)(=O)c2ccccc2)c1 (stereo not given) > 20.6 µM
Nc1ccc2oc3ncccc3c(=O)c2c1 > 20.6 µM
COc1ccc(CN2CCC(=O)NC2=O)cc1 > 20.6 µM
O=C(CCC1CCCC1)N1CCC(N2CCN(c3ccccc3)CC2)CC1 > 20.6 µM
O=S(=O)(/C=C/c1ccccc1)Nc1ccc2c(c1)OCO2 > 20.6 µM
CC(C)c1[nH]c(=O)c(C#N)c2c1CSC(C)(C)C2 > 20.6 µM
O=C1OC(N2CCN(C/C=C/c3ccccc3)CC2)c2ccccc21 (stereo not given) > 20.6 µM
Cn1c(=O)c2c(nc(Br)n2CCSc2ncccn2)n(C)c1=O > 20.6 µM
Cc1[nH]c2ccc3c(ncn3CCC#N)c2c1C > 20.6 µM
C=CCN(C(=O)CCC(=O)O)C1CC(=O)N(c2ccc(OC)cc2)C1=O (stereo not given) > 20.6 µM
CC(=N\O)/C(CN(C)C)=N/O > 20.6 µM
O=CN1CCN(C(=O)CN2C(=O)c3ccccc3C2=O)CC1 > 20.6 µM
CCn1nc(NC(=O)c2cccnc2)c2cc3ccccc3nc21 > 20.6 µM
Cc1nnc(SCC(=O)N2CCOCC2)c2ccccc12 > 20.6 µM
CCCC(=O)Nc1sc2c(c1C#N)CCCC2 > 20.6 µM
COc1ccc(-c2nn3c(-c4ccccn4)nnc3s2)cc1OC > 20.6 µM
CC(=O)/C(C#N)=C1\NC(=O)C(Cc2ccccc2)S1 (stereo not given) > 20.6 µM
CCOC(=O)N1CCN(C(=O)c2cn(CC)c3cc(N4CCN(C)CC4)c(F)cc3c2=O)CC1 > 20.6 µM
Cn1ncc2c(Nc3ccccc3Br)ncnc21 > 20.6 µM
Cc1nnc2n(Cc3ccccc3)c(=O)c3c4c(sc3n12)COC(C(C)C)C4 (stereo not given) > 20.6 µM
CCOC(=O)c1[nH]c2ccccc2c1NC(=O)CCN1CCN(C(=O)OCC)CC1 > 20.6 µM
CCOc1ccc(-c2nc(C#N)c(N3CCN(CC)CC3)o2)cc1 > 20.6 µM
O=C1CC(NCc2ccncc2)C(=O)N1c1ccc(Cl)cc1 (stereo not given) > 20.6 µM
COc1ccc2nc(SCC(=O)O)nc(C)c2c1 > 20.6 µM
Clc1cccc(-c2nn3c(COc4ccccc4)nnc3s2)c1 > 20.6 µM
Cc1occc(=O)c1OC(=O)Nc1ccccc1 > 20.6 µM
